This note sets out measurements from the antibiotic and cytotoxicity screens of Wong et al. (2023).

The structures appear in SMILES notation. In all, about 39,000 compounds went through this assay and about 3,300 (8.5%) were called active. This excerpt belongs to a sample that is enriched for actives.

In the assay the test system is HepG2. The assay is described as follows: cytotoxicity call (relative viability < 0.9). The conditions noted are these: 10 µM.
Consider `Cn1cnc(S(=O)(=O)N[C@@H]2CC[C@H](CC(=O)NCC3CC3)O[C@H]2CO)c1`, for which the cytotoxicity call is “inactive”. For `CC(=O)C=C(O)CCC(=O)O` the value was “inactive”; for `CCCNC(=O)c1cc2c(c(-c3cccc(-c4cccc(OC)c4)c3)n1)[C@H](CCO)N([S@@](=O)C(C)(C)C)C2`, “inactive”. For `COc1ccc2c3c(n(c2c1)C)[C@H](CO)N(C[C@]13CCN(CC1)C(=O)CC1CC1)C(=O)CN1CCOCC1` the value was “inactive”; for `COC(=O)c1sccc1NC(=O)Cn1cnc2c1c(=O)n(C)c(=O)n2C`, “inactive”; for `CCS(=O)(=O)N1C[C@]2(CN(Cc3cccc(c3)Cl)[C@@H](CO)c3c2c2ccc(cc2n3C)OC)C1`, “inactive”. For the molecule `Oc1ccc(Cl)c2cccnc12` [listing 2 of 2 here], the cytotoxicity call is “active”. Regarding `CC(C)NC(=O)N(C)C[C@@H]1Oc2ccc(NC(=O)Cn3cnnn3)cc2C(=O)N([C@@H](C)CO)C[C@@H]1C`, the cytotoxicity call was “inactive”.

Turning to `C[C@H](CO)N1C[C@H](C)[C@H](CN(C)Cc2ccc(Oc3ccccc3)cc2)Oc2c(NC(=O)Nc3ccc4c(c3)OCO4)cccc2C1=O`, the cytotoxicity call was “active”. The same measure for `CNC(=O)C[C@@H]1CC[C@@H]2[C@H](COC[C@@H](O)CN2C(=O)c2ccc3c(c2)OCO3)O1`: “inactive”; for `C[C@@H]1CN([C@H](C)CO)C(=O)c2cc(-c3cncnc3)cnc2O[C@@H]1CN(C)C(=O)CN1CCOCC1`: “inactive”. The same measure for `C[C@@H]1CN([C@@H](C)CO)C(=O)c2cccc(NC(=O)C3CCCCC3)c2O[C@@H]1CN(C)C(=O)Nc1cccc2ccccc12`: “inactive”; for `C[C@@H]1CCCCO[C@@H](CN(C)C(=O)Cc2ccccc2)[C@@H](C)CN([C@H](C)CO)C(=O)c2cc(NC(=O)C3CCCCC3)ccc2O1`: “inactive”; for `C=CCOc1nc(NCC)nc(N(C)C)n1`: “inactive”. Regarding `C[C@H](CO)N1C[C@H](C)[C@@H](CN(C)Cc2ccc(Oc3ccccc3)cc2)Oc2ccc(NC(=O)Nc3ccccc3)cc2CC1=O`, the cytotoxicity call was “inactive”.

On to `C[C@H](CO)N1C[C@H](C)[C@H](CN(C)S(=O)(=O)c2cn(C)cn2)Oc2ccc(NC(=O)Cc3cn(C)c4ccccc34)cc2CC1=O`, for which the cytotoxicity call was “inactive”. For `COc1cccc(S(=O)(=O)Nc2ccc3c(c2)[C@@H]2C[C@@H](CC(=O)NCC(F)(F)F)O[C@@H](CO)[C@@H]2O3)c1` the value was “inactive”; for `C[C@H](CO)N1C[C@H](C)[C@H](CN(C)Cc2ccc(-c3ccccc3)cc2)Oc2ccc(NC(=O)C3CC3)cc2C1=O`, “inactive”. Turning to `C[C@H]1CCCCO[C@@H](CN(C)Cc2ccccc2)[C@@H](C)CN([C@@H](C)CO)C(=O)c2cc(NC(=O)Nc3ccc(F)cc3)ccc2O1`, the cytotoxicity call was “active”. The same measure for `C[C@@H]1CCCCO[C@H](CN(C)C(=O)c2ccccc2)[C@H](C)CN([C@@H](C)CO)C(=O)c2cc(NS(=O)(=O)c3ccc(F)cc3)ccc2O1`: “inactive”; for `C[C@@H]1CCCCO[C@H](CN(C)C(=O)Nc2cccc3ccccc23)[C@H](C)CN([C@H](C)CO)C(=O)c2cc(NC(=O)Cc3ccccc3)ccc2O1`: “active”; for `COc1ccc(CN(C)C[C@H]2OCCCC[C@H](C)Oc3ccc(NS(=O)(=O)c4ccccc4)cc3C(=O)N([C@H](C)CO)C[C@H]2C)cc1`: “inactive”. The same measure for `Cc1ccc(S(=O)(=O)N(C)C[C@@H]2Oc3ccc(NC(=O)CCN4CCOCC4)cc3C(=O)N([C@H](C)CO)C[C@@H]2C)cc1`: “inactive”; for `CC(C)NC(=O)Nc1ccc2c(c1)C(=O)N([C@@H](C)CO)C[C@H](C)[C@@H](CN(C)Cc1ccc(C(F)(F)F)cc1)OCCCC[C@@H](C)O2`: “active”. The same measure for `Cc1cc(Nc2cc(C)on2)nc([C@H]2CCN(C(=O)CN)C2)n1`: “inactive”. For the molecule `CCCCN1CNC(=S)NC1`, the cytotoxicity call is “active”.

In the case of `Cc1noc(C)c1NC(=O)Nc1cccc2c1O[C@@H](CN(C)Cc1ccc(C(=O)Nc3ccccc3N)cc1)[C@@H](C)CN([C@H](C)CO)C2=O`, the cytotoxicity call is “inactive”.

With `O=C(C[C@H]1C[C@@H]2c3cc(NC(=O)Cc4ccncc4)ccc3O[C@@H]2[C@H](CO)O1)NCCN1CCCCC1`, the cytotoxicity call was “inactive”.

For the molecule `Cc1ccc(S(=O)(=O)N2C[C@@H](O)COC[C@H]3O[C@H](CC(=O)NCc4ccc(C(F)(F)F)cc4)CC[C@@H]32)cc1`, the cytotoxicity call is “inactive”. For `COc1ccc(NC(=O)Nc2ccc3c(c2)C(=O)N([C@H](C)CO)C[C@H](C)[C@@H](CN(C)S(=O)(=O)c2ccc(F)cc2)OCCCC[C@H](C)O3)cc1` the value was “inactive”; for `CN(C)CCCNC(=O)C[C@@H]1CC[C@@H]2[C@H](COC[C@H](O)CN2C(=O)Nc2cc(Cl)cc(Cl)c2)O1`, “inactive”. The same measure for `O=C(N[C@H]1CC=CC[C@H](CC(=O)N(CCO)Cc2ccccc2)C(=O)N[C@H](Cc2ccccc2)COC1=O)OCC1c2ccccc2-c2ccccc21`: “inactive”. The same measure for `COc1ccc(C)c2c1CCCC2=O`: “inactive”; for `CN[C@H]1CCS(=O)(=O)C1`: “inactive”; for `C[C@@H]1CCCCO[C@@H](CN(C)Cc2ccc(Cl)c(Cl)c2)[C@H](C)CN([C@@H](C)CO)C(=O)c2cc(NC(=O)NC3CCCCC3)ccc2O1`: “inactive”.

For the molecule `C[C@H]1CCCCO[C@@H](CN(C)Cc2ccc(C(F)(F)F)cc2)[C@@H](C)CN([C@@H](C)CO)C(=O)c2cc(NC(=O)Nc3ccccc3)ccc2O1`, the cytotoxicity call was “active”.

Regarding `C[C@@H]1CN([C@@H](C)CO)C(=O)c2cccc(NC(=O)c3ccc(-c4nccs4)cc3)c2O[C@@H]1CN(C)C(=O)Nc1ccc2c(c1)OCO2`, the cytotoxicity call is “inactive”. For `C[C@@H]1CN([C@H](C)CO)C(=O)c2cccc(NS(=O)(=O)c3cccs3)c2O[C@@H]1CN(C)S(=O)(=O)c1cn(C)cn1` the value was “inactive”; for `C[C@H](CO)N1C[C@H](C)[C@@H](CN(C)S(=O)(=O)c2ccc(F)cc2)Oc2c(NC(=O)C3CC3)cccc2C1=O`, “inactive”. The same measure for `Cc1cc(C)c(S(=O)(=O)N2CCO[C@@H]2CNC(=O)C(=O)NCCCN2CCCC2=O)c(C)c1`: “inactive”; for `C[C@@H]1CCCCO[C@H](CN(C)C(=O)Nc2cccc3ccccc23)[C@H](C)CN([C@@H](C)CO)C(=O)c2cc(NC(=O)C3CCCCC3)ccc2O1`: “inactive”.

`CCCNC(=O)N[C@H]1C=C[C@H](CC(=O)N2CCN(C)CC2)O[C@H]1CO`: the cytotoxicity call is “inactive”. The same measure for `Nc1ncnc2c1ncn2[C@@H]1C=C[C@H](CO)O1`: “inactive”; for `COc1cc([C@@H]2c3cc4c(cc3[C@@H](O[C@@H]3O[C@@H]5CO[C@@H](C)O[C@H]5[C@H](O)[C@H]3O)[C@@H]3COC(=O)[C@@H]23)OCO4)cc(OC)c1O`: “inactive”. The same measure for `COc1ccc(S(=O)(=O)Nc2ccc3c(c2)C(=O)N([C@H](C)CO)C[C@H](C)[C@@H](CN(C)C(=O)Nc2cccc4ccccc24)OCCCC[C@H](C)O3)cc1`: “active”; for `CN(C)CCOC(c1ccc(Cl)cc1)c1ccccn1.O=C(O)C=CC(=O)O` (configuration not stated): “inactive”; for `C[C@@H]1CCCCO[C@H](CN(C)C(=O)C2CCCCC2)[C@@H](C)CN([C@@H](C)CO)C(=O)c2cc(NC(=O)Cc3ccccc3)ccc2O1`: “inactive”. The same measure for `C[C@@H]1CN([C@@H](C)CO)C(=O)c2cccc(NC(=O)Nc3ccc4c(c3)OCO4)c2O[C@H]1CN(C)Cc1ccc(C(=O)Nc2ccccc2N)cc1`: “inactive”; for `Oc1ccc(Cl)c2cccnc12` [listing 1 of 2 here]: “active”. For `Cc1ccc(S(=O)(=O)N[C@H](C(=O)NCCn2cc(-c3cccc(/C=C/C(=O)NO)c3)nn2)C(C)C)cc1`, the cytotoxicity call was “inactive”. For `C[C@H]1CCCCO[C@@H](CN(C)CC2CCCCC2)[C@@H](C)CN([C@@H](C)CO)C(=O)c2cc(NC(=O)Nc3ccccc3)ccc2O1` the value was “active”; for `Cc1noc(C)c1NC(=O)N(C)C[C@H]1OCCCC[C@@H](C)Oc2ccc(NC(=O)Nc3ccccc3)cc2C(=O)N([C@@H](C)CO)C[C@H]1C`, “inactive”; for `CCCNC(=O)N(C)C[C@H]1Oc2cc(C#Cc3cccc(F)c3)ccc2S(=O)(=O)N([C@H](C)CO)C[C@H]1C`, “inactive”.

As for `O=C(O)CC1CCOCC1`, the cytotoxicity call is “inactive”.

In the case of `C[C@H]1CCCCO[C@@H](CN(C)Cc2ccc(C(F)(F)F)cc2)[C@@H](C)CN([C@@H](C)CO)C(=O)c2cc(NS(=O)(=O)c3ccccc3)ccc2O1`, the cytotoxicity call was “inactive”.

`CC(C)NC(=O)N(C)C[C@H]1Oc2ccc(NC(=O)Cc3ccccc3)cc2CC(=O)N([C@H](C)CO)C[C@H]1C`: the cytotoxicity call was “inactive”. The same measure for `COc1ccc(NC(=O)Nc2ccc3c(c2)C(=O)N([C@@H](C)CO)C[C@@H](C)[C@@H](CN(C)Cc2ccc(Oc4ccccc4)cc2)O3)cc1`: “active”. For `CC1(COc2ccc3c(c2)ncn3-c2ccc3cccc(N4CCC(N)CC4)c3n2)COC1` the value was “active”. Take `CC(C)NC(=O)N(C)C[C@@H]1Oc2c(NS(=O)(=O)c3ccc(F)cc3)cccc2C(=O)N([C@H](C)CO)C[C@@H]1C`: the cytotoxicity call is “inactive”.

For the molecule `CC1CC(OC(=O)C(O)c2ccccc2)CC(C)(C)C1` (configuration not stated), the cytotoxicity call is “inactive”. For `COc1cccc(C#Cc2ccc([C@@H]3[C@@H](CO)N4C(=O)CN(S(=O)(=O)c5ccccc5C)C[C@H]34)cc2)c1` the value was “inactive”; for `O=C(C[C@H]1CC[C@@H]2[C@H](COC[C@H](O)CN2S(=O)(=O)c2cccc(F)c2)O1)NCc1ccncn1`, “inactive”; for `C[C@@H]1CN([C@@H](C)CO)S(=O)(=O)c2ccc(Br)cc2O[C@H]1CN(C)C(=O)C1CCCCC1`, “inactive”. For `C[C@H]1CN([C@@H](C)CO)C(=O)c2cc(NC(=O)Nc3cccc4ccccc34)ccc2O[C@H]1CN(C)S(=O)(=O)c1ccccc1` the value was “inactive”; for `Cn1cnc(S(=O)(=O)N2C[C@H](O)COC[C@@H]3O[C@H](CC(=O)NC4Cc5ccccc5C4)CC[C@H]32)c1`, “inactive”. For `C[C@H]1CN([C@@H](C)CO)C(=O)c2cc(NC(=O)c3ccncc3)ccc2O[C@H]1CN(C)S(=O)(=O)c1ccccc1` the value was “inactive”; for `O=c1[nH]c2ccccc2c2ccccc12`, “inactive”.

For the molecule `C[C@H](CO)N1C[C@H](C)[C@H](CN(C)C(=O)Nc2ccc(C(F)(F)F)cc2)Oc2c(NC(=O)NC3CCCCC3)cccc2C1=O`, the cytotoxicity call was “active”. The same measure for `C[C@@H]1CN([C@H](C)CO)C(=O)c2cccc(NS(=O)(=O)c3cn(C)cn3)c2O[C@@H]1CN(C)C(=O)Nc1ccc2c(c1)OCO2`: “inactive”; for `C[C@@H]1CN([C@H](C)CO)C(=O)c2cc(C#C[C@@H](C)O)cnc2O[C@@H]1CN(C)C(=O)CN1CCOCC1`: “inactive”; for `COc1ccc(NC(=O)N(C)C[C@@H]2OCCCC[C@@H](C)Oc3ccc(NC(=O)Nc4c(C)noc4C)cc3C(=O)N([C@@H](C)CO)C[C@H]2C)cc1`: “inactive”.

With `C[C@@H]1CCCCO[C@H](CN(C)S(=O)(=O)c2ccc(F)cc2)[C@@H](C)CN([C@H](C)CO)C(=O)c2cc(NC(=O)c3ccccc3)ccc2O1`, the cytotoxicity call is “inactive”.

Regarding `CN(C)C(=O)C[C@@H]1C=C[C@H](NC(=O)C2CCOCC2)[C@@H](CO)O1`, the cytotoxicity call was “inactive”. For `COc1ccc(C#Cc2ccc([C@@H]3[C@@H](CO)N4CCCCN(S(=O)(=O)c5cn(C)cn5)C[C@H]34)cc2)cc1` the value was “inactive”. For `Cl.Nc1c2c(nc3ccccc13)CCCC2` the value was “active”; for `O=C(Cn1cnnn1)NS(=O)(=O)c1ccccc1`, “inactive”.

Turning to `C[C@@H]1CN([C@@H](C)CO)C(=O)Cc2cc(NS(=O)(=O)c3ccc(Cl)cc3)ccc2O[C@@H]1CN(C)Cc1ccc(Oc2ccccc2)cc1`, the cytotoxicity call was “active”.
